The panel holds about 83,000 compounds, 20% with a hit somewhere; the sample as a whole holds those more often.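 Plates (96-well) were seeded with cells, treated with compound at one concentration, and incubated for 48 hours before percent growth was determined.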 Unmarked numbers belong to inactive results. The source made the active and inactive calls. How the source made its calls: active means growth percent below 10; inactive means the rest.

The subject of one assay is UO-31 renal. The assay can be described thus: NCI-60 one-dose screen, 48 h (100 = growth as untreated, 0 = no growth, -100 = all killed). To be noted: 10 µM.
Consider `C=C(C(=O)c1ccccc1)C(NC(C)(C)C)c1ccccc1` (stereo not drawn), for which the growth was -51.7% (active).
On to `O=c1c2ccccc2nc(SCCN2CCCCC2)n1CCc1ccccc1`, for which the growth was 57.2%.
As to `N=c1c2c(-c3ccccc3)c(-c3ccccc3)n(Cc3ccccc3)c2ncn1CCCO`, the growth is -0.199% (active).
Still for that read-out and setting: next, `COc1cc(/C=C2\Oc3cc(OCC(=O)c4ccccc4)ccc3C2=O)cc(OC)c1OC`: 67.6%; `Cc1ccc(NC(=O)CSc2nc3ccccc3c(=O)n2CCc2ccccc2)c(C(=O)O)c1`: 78.5%.
Same read-out and setting: next, `O=C(Nc1nc2ccc(F)cc2s1)c1cc(-c2ccc(F)cc2)n2nc(-c3ccccc3)cc2n1`: 98.2%; `CN1CCCNc2c(c(=O)c2=O)NCCCN(C)CCCNc2c(c(=O)c2=O)NCCCN(C)CCCNc2c(c(=O)c2=O)NCCCN(C)CCCNc2c(c(=O)c2=O)NCCCN(C)CCCNc2c(c(=O)c2=O)NCCCN(C)CCCNc2c(c(=O)c2=O)NCCCN(C)CCCNc2c(c(=O)c2=O)NCCC1`: 17.2%; `CCN1CCC2(CC1)OC(c1ccccc1)C(c1ccccc1)O2` (stereo not drawn): 87.2%.
In the case of `O=C(O)c1ccc(Cl)cc1Nc1ccc(F)cc1`, the growth is 62.5%.
On the same count and under the same terms, under `CCCCCC(=O)c1ccc(OCCCN2CCN(C(=O)OCC)CC2)cc1` stands 77.4%.
Turning to `COc1ccc(NC(=O)CSc2nc3ccccc3c(=O)n2CCc2ccccc2)cc1`, the growth is 90.2%.
Consider `COc1ccc(-c2nnc(-c3c(-c4ccccc4)nc4ncccn34)o2)cc1OC`, for which the growth was 79%.
Still for that read-out and setting: under `COc1ccc2nc3cc(Cl)ccc3c(NCCNCC(C)O)c2c1` (stereo not drawn) stands 32.4%; under `CC(C)(C)NC/C(=C\c1ccccc1)C(=O)c1ccccc1`, -83.3% (active); under `COc1ccc(-c2ccc3cc(C(=O)Nc4ccc(O)c(C(=O)/C=C/c5cc(OC)c(OC)c(OC)c5)c4)ccc3c2)cc1`, 59.6%.
On to `CCCCN(CCCC)c1cc(C(=O)CCCCCN)c2ccccc2n1`, for which the growth was -21.9% (active).
Same read-out and setting: next, `COc1ccc(NC(=O)Cc2nc3nc4sc(C)c(C)c4c(=O)n3[nH]2)cc1`: 83.1%; `COc1cc(-c2nc(-c3nnc(-c4ccc(F)c(Cl)c4)o3)c3ccccn23)cc(OC)c1OC`: 29.5%.
Consider `NC(=O)SCC(=O)Nc1ccc(S(N)(=O)=O)cc1`, for which the growth is 86.4%.
The same measure, in the same setting: next, `Nc1nccc(Nc2ccccc2)n1`: 94.7%; `Oc1[nH]c2cc(Cl)ccc2c1/C=c1/ccc2c(c1)N=C(c1cc(F)cc(F)c1)N=2`: 43.3%; `c1ccc2c(c1)oc1c3cccnc3ccc21`: 44.2%.
On the same count and under the same terms, next, `COc1ccc2c(c1)sc1nc(-c3ccccc3)c(-c3ccsc3)n12`: 37.8%.
On the same count and under the same terms, under `CSc1cc(SC)ncn1` stands 86.7%.
Turning to `COc1ccc2c(c1)sc1nc(-c3ccccc3)c(-c3ccc(O)c(OC)c3)n12`, the growth was 99.8%.
Still for that read-out and setting: under `CCCCCCCCCCCCCC[n+]1ccc(C(N)=O)cc1` stands 50.7%; under `CN1c2ccccc2[C@]2(Cc3ccccc3)Cc3ccccc3N[C@H]12`, 73.4%.
Same read-out and setting: under `CCN(CC)CCSCCCNc1c2ccc(Cl)cc2nc2ccc(OC)cc12` stands -29.1% (active).
On the same count and under the same terms, under `CC(=O)c1cc(Br)ccc1O` stands 98.7%.
For the compound `COc1ccc(-c2nc3sccn3c2-c2nc3c([nH]2)C(=O)c2ccccc2C3=O)cc1`, the growth was 71.3%.
Regarding `N=C1c2nc3n(c2C(=O)c2nc4n(c21)CCCC4)CCCC3`, the growth is 46.9%.
The same measure, in the same setting: next, `COc1ccc(-c2nc3ccccn3c2-c2nnc(-c3cc(OC)c(OC)c(OC)c3)o2)cc1`: 77.7%; `CCN(CC)CCOc1nc2ccc(OC)cc2c2c1-c1ccc(OC)cc1C2=O`: -44.4% (active).
Take `CCCCCCCCN(CCCCCCCC)CCCCCCCCCN1CCCc2cc(OC)ccc21`: the growth was 80.4%.
Regarding `COc1ccc2c(c1)C(=O)c1c-2c(OCCN(C)C)nc2cc(OC)c(OC)cc12`, the growth was 46.8%.
Same read-out and setting: next, `COc1ccc(/C(=C2\O[C@@H]([C@H]3COC(C)(C)O3)[C@H]3OC(C)(C)O[C@@H]23)c2cc(OC)c(OC)c(OC)c2)cc1O`: 49.1%; `Nc1ccn(C2CC(O)C(CO)O2)c(=O)n1` (stereo not drawn): 96.4%.
Regarding `CC(C)=CCc1ccc(O)c(=O)cc1C(C)C`, the growth is -10.4% (active).
Still for that read-out and setting: next, `COc1cc(NC(=O)CSc2nc3ccccc3c(=O)n2CCc2ccccc2)cc(OC)c1OC`: -63.2% (active).

A further assay concerns TK-10 renal. Described as above. Conditions: 10 µM.
On to `C=C(C(=O)c1ccccc1)C(NC(C)(C)C)c1ccccc1` (stereo not drawn), for which the growth is 9.63% (active).
Turning to `O=c1c2ccccc2nc(SCCN2CCCCC2)n1CCc1ccccc1`, the growth is 97.2%.
On the same count and under the same terms, next, `N=c1c2c(-c3ccccc3)c(-c3ccccc3)n(Cc3ccccc3)c2ncn1CCCO`: 35.4%; `COc1cc(/C=C2\Oc3cc(OCC(=O)c4ccccc4)ccc3C2=O)cc(OC)c1OC`: 151%; `Cc1ccc(NC(=O)CSc2nc3ccccc3c(=O)n2CCc2ccccc2)c(C(=O)O)c1`: 117%.
Same read-out and setting: next, `O=C(Nc1nc2ccc(F)cc2s1)c1cc(-c2ccc(F)cc2)n2nc(-c3ccccc3)cc2n1`: 113%.
As for `CN1CCCNc2c(c(=O)c2=O)NCCCN(C)CCCNc2c(c(=O)c2=O)NCCCN(C)CCCNc2c(c(=O)c2=O)NCCCN(C)CCCNc2c(c(=O)c2=O)NCCCN(C)CCCNc2c(c(=O)c2=O)NCCCN(C)CCCNc2c(c(=O)c2=O)NCCCN(C)CCCNc2c(c(=O)c2=O)NCCC1`, the growth was 27.1%.
Still for that read-out and setting: under `CCN1CCC2(CC1)OC(c1ccccc1)C(c1ccccc1)O2` (stereo not drawn) stands 103%.
Still for that read-out and setting: under `O=C(O)c1ccc(Cl)cc1Nc1ccc(F)cc1` stands 84.9%; under `CCCCCC(=O)c1ccc(OCCCN2CCN(C(=O)OCC)CC2)cc1`, 101%.
Still for that read-out and setting: next, `COc1ccc(NC(=O)CSc2nc3ccccc3c(=O)n2CCc2ccccc2)cc1`: 109%.
Turning to `COc1ccc(-c2nnc(-c3c(-c4ccccc4)nc4ncccn34)o2)cc1OC`, the growth was 111%.
As for `COc1ccc2nc3cc(Cl)ccc3c(NCCNCC(C)O)c2c1` (stereo not drawn), the growth is -15.6% (active).
On to `CC(C)(C)NC/C(=C\c1ccccc1)C(=O)c1ccccc1`, for which the growth is 0.816% (active).
The same measure, in the same setting: next, `COc1ccc(-c2ccc3cc(C(=O)Nc4ccc(O)c(C(=O)/C=C/c5cc(OC)c(OC)c(OC)c5)c4)ccc3c2)cc1`: 100%.
On to `CCCCN(CCCC)c1cc(C(=O)CCCCCN)c2ccccc2n1`, for which the growth was 82.6%.
Turning to `COc1ccc(NC(=O)Cc2nc3nc4sc(C)c(C)c4c(=O)n3[nH]2)cc1`, the growth is 115%.
With `COc1cc(-c2nc(-c3nnc(-c4ccc(F)c(Cl)c4)o3)c3ccccn23)cc(OC)c1OC`, the growth is 56.7%.
Regarding `NC(=O)SCC(=O)Nc1ccc(S(N)(=O)=O)cc1`, the growth is 106%.
Same read-out and setting: next, `Nc1nccc(Nc2ccccc2)n1`: 122%; `Oc1[nH]c2cc(Cl)ccc2c1/C=c1/ccc2c(c1)N=C(c1cc(F)cc(F)c1)N=2`: 58.8%; `c1ccc2c(c1)oc1c3cccnc3ccc21`: 118%.
Still for that read-out and setting: under `COc1ccc2c(c1)sc1nc(-c3ccccc3)c(-c3ccsc3)n12` stands 46.1%; under `CSc1cc(SC)ncn1`, 94%; under `COc1ccc2c(c1)sc1nc(-c3ccccc3)c(-c3ccc(O)c(OC)c3)n12`, 120%.
The same measure, in the same setting: next, `CCCCCCCCCCCCCC[n+]1ccc(C(N)=O)cc1`: -65.2% (active); `CN1c2ccccc2[C@]2(Cc3ccccc3)Cc3ccccc3N[C@H]12`: 114%; `CCN(CC)CCSCCCNc1c2ccc(Cl)cc2nc2ccc(OC)cc12`: -4.3% (active).
With `CC(=O)c1cc(Br)ccc1O`, the growth is 111%.
For `COc1ccc(-c2nc3sccn3c2-c2nc3c([nH]2)C(=O)c2ccccc2C3=O)cc1`, the growth was 111%.
For the compound `N=C1c2nc3n(c2C(=O)c2nc4n(c21)CCCC4)CCCC3`, the growth was 128%.
Still for that read-out and setting: under `COc1ccc(-c2nc3ccccn3c2-c2nnc(-c3cc(OC)c(OC)c(OC)c3)o2)cc1` stands 77.9%.
Turning to `CCN(CC)CCOc1nc2ccc(OC)cc2c2c1-c1ccc(OC)cc1C2=O`, the growth was 8.74% (active).
In the case of `CCCCCCCCN(CCCCCCCC)CCCCCCCCCN1CCCc2cc(OC)ccc21`, the growth is 117%.
The same measure, in the same setting: under `COc1ccc2c(c1)C(=O)c1c-2c(OCCN(C)C)nc2cc(OC)c(OC)cc12` stands 64.2%.
Still for that read-out and setting: under `COc1ccc(/C(=C2\O[C@@H]([C@H]3COC(C)(C)O3)[C@H]3OC(C)(C)O[C@@H]23)c2cc(OC)c(OC)c(OC)c2)cc1O` stands 109%; under `Nc1ccn(C2CC(O)C(CO)O2)c(=O)n1` (stereo not drawn), 148%; under `CC(C)=CCc1ccc(O)c(=O)cc1C(C)C`, 18.3%.
For the compound `COc1cc(NC(=O)CSc2nc3ccccc3c(=O)n2CCc2ccccc2)cc(OC)c1OC`, the growth is -2.38% (active).

The values are drawn from PubChem BioAssay (NCI).
